Compound activity as filed in PubChem BioAssay.
Rows were chosen to be rich in hits. Some 8.8% of all compounds tested hit in one or more screens of this group.
HT1080-NT tox – kills 2HG-producing HT-1080-NT fibrosarcoma cells | HT-1080-NT fibrosarcoma viability, CellTiter-Glo ATP luminescence, 48 h | 360,000 compounds, 1.6% hits | Potency, µM (series often up to 46.1 µM), for the others: at the top dose activity, negative = less viability, hits mostly cytotoxic;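 further: NT is the 2HG producing partner of a matched IDH1 knockdown line; potency means the concentration at half of the fitted maximal effect; 0% = DMSO-treated cells and -100% = media-only wells without cells; nearly all actives have a fitted effect of over 55% in size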
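A 48-hour cytotoxicity screen used HT-1080-NT cells plated 2 hours before compound delivery. ATP-based CellTiter-Glo luminescence measured viability, normalized to DMSO and no-cell controls.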
KB-V1 cytotox – kills drug-selected multidrug resistant KB-V1 cells. 400,000 compounds, 3.4% hits. Potency, µM (highest dose often 46.1 µM), hits mostly cytotoxic. KB-V1 MDR cells viability, CellTiter-Glo, 72 h. AID 1347076; further: potency means the concentration at half of the fitted maximal effect; nearly all actives have a fitted effect of over 60% in size
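In this primary screen, KB-V1 cells overexpressing P-gp are incubated with library compounds (lowest to highest concentration) for 72 h at 37 degrees C before a luminescent ATP viability read.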
KB-3-1 cytotox – KB-3-1 parental cell cytotoxicity; Potency, µM (series often up to 46.1 µM), actives largely listed as cytotoxic; AID 1347075; KB-3-1 viability, CellTiter-Glo ATP luminescence, 72 h; 400,000 compounds, 1.4% hits; further: potency means the concentration at half of the fitted maximal effect; nearly all actives have a fitted effect of over 60% in size
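Viability of parental KB-3-1 cells, measured by CellTiter-Glo luminescence, followed a 72 h incubation at 37 °C with pinned compounds in phenol-red-free DMEM containing 10% FBS.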
IL1B secr inh – inflammasome signaling inhibition, IL-1 beta readout. THP-1 LPS/ATP IL-1B secretion, AlphaLISA, 16 h; active compounds read low. activity change, % at 57.5 µM. 360,000 compounds, 4.7% hits; in the data active means activity change below about -50%; inconclusive means mostly about -30% to -49%
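THP-1 cells pretreated 1 hr with compounds (up to 57.5 uM final), then stimulated with LPS (250 ng/mL final) plus ATP (1.25 mM final); secreted IL-1B measured by AlphaLISA after 16 hr, decreased signal indicating inhibition.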
HT1080 IDH1KD tx – kills HT-1080 cells with IDH1 knockdown. 360,000 compounds, 2% hits. Potency, µM (highest dose often 46.1 µM), for the others: top-dose activity, negative = toxicity, actives largely listed as cytotoxic. HT-1080 IDH1 knockdown viability, ATP luminescence, 48 h;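 further: potency means the concentration at half of the fitted maximal effect; 0% = DMSO wells and -100% = cell-free medium wells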
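Viability of IDH1-knockdown HT-1080 fibrosarcoma cells was assessed by CellTiter-Glo after 48 h at 37 °C with titrated compound; concentration-effect curves were classified by fit quality and response size.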
* marks the source's active call; other numbers are inactive results; i = inactive; ? = inconclusive; . = no result shown. Unless noted, the call rests on the fitted dose curve; in most records, active means well fitted curve in the direction sought with a large enough effect; inconclusive means small, poorly fitted or top-dose-only effect, or another doubt; inactive means no such curve, though single readings can be large; an effect the other way counts as inactive or inconclusive. Unless noted, on the % scale 0 is the no-effect control and ±100 the full control effect.

SMILES	HT1080-NT tox	KB-V1 cytotox	KB-3-1 cytotox	IL1B secr inh	HT1080 IDH1KD tx
COc1ccc(Nc2cc(C)c3cc(NC(=O)c4cc(OC)cc(OC)c4)ccc3n2)cc1	.	?	8.2µM*	.	.
CC(C)Cn1c(N)c(C(=O)COC(=O)c2ccc(Cl)cc2)c(=O)n(C)c1=O	?	i	i	17	-14%
c1ccc(N2CCN(c3c4c(nc5ncnn35)CCC4)CC2)cc1	7%	2.9µM*	i	-1	1%
FC(F)Oc1ccc(NC(=S)NNc2ccnc3cc(Cl)ccc23)cc1	26µM*	?	16µM*	-93*	21µM*
CC1(C)CC(NC(=O)c2cccc(S(=O)(=O)N(Cc3ccccc3)c3ccccc3)c2)CC(C)(C)N1	-3%	i	?	-81*	-2%
COc1cc(C#Cc2c(-c3cncn3C)n(C)c3ccc(-c4cc(OC)c(OC)c(OC)c4)cc23)cc(OC)c1	?	?	12µM*	-76*	?
O=[N+]([O-])c1ccc(CSc2nc3ccccc3[nH]2)cc1	5%	21µM*	i	-23	1%
O=C(/C=C/c1ccccc1)NC(=S)Nc1ccccc1C(=O)NC1CCCCC1	-2%	?	i	-9	-11%
CC/C(C)=N/Nc1cccc([N+](=O)[O-])c1	?	i	i	0	9.2µM*
COc1cccc(-c2cc(C(=O)Nc3nc4ccccc4s3)c3ccccc3n2)c1	?	21µM*	i	-13	?
O=C(Cn1cnc2c(nnn2-c2cccc(Cl)c2)c1=O)N1CCCC1	19%	13µM*	i	17	-11%
CCN(CCNCC(O)COCc1ccc(Cl)cc1)c1cccc(C)c1 (configuration not stated)	16µM*	?	i	.	?
O=[N+]([O-])c1cc(-c2ccccc2)cc([N+](=O)[O-])c1O	18µM*	21µM*	16µM*	20	?
O=Cc1cn(-c2ccccc2)nc1-c1cccnc1	-2%	i	i	-83*	0%
COc1cc(OC)nc(Oc2cc(C=O)ccc2OC)n1	-16%	i	i	22	-22%
Clc1ccc(CNCCCSc2ncccn2)cc1Cl	-11%	?	i	-62*	-13%
CCCC(=O)N1CCN(c2ccc(NC(=O)c3ccc(Br)o3)cc2)CC1	19%	i	i	?	9%
c1ccc(-c2nnc(SCc3nc4ccccc4[nH]3)n2Cc2ccco2)nc1	-5%	2.6µM*	i	12	-9%
Cc1ccc(-n2nc(C(=O)N3CCN(c4ccccc4F)CC3)c3c4ccccc4n(C)c3c2=O)cc1	.	i	i	.	.
Cc1cccn2cc(-c3ccc(S(=O)(=O)N4CCOCC4)cc3)nc12	?	2.3µM*	i	29	-19%
CCOc1ccc(NC(=O)CCCc2cc(-c3ccc(OCC)cc3)on2)cc1	12%	i	i	34	6%
C=C[C@@H]1CN2CCC1C[C@H]2[C@H](O)c1ccnc2ccc(OC)cc12 (some centres not stated)	1%	.	.	.	5%
CCOc1ccc(S(=O)(=O)c2cn(C)c3cc(OC)c(OC)cc3c2=O)cc1	13%	?	i	4	0%
Cc1nn(C)c(C)c1NC(=O)COc1ccc(Cl)cc1	-8%	i	i	21	-30%
CCc1nc2ccccc2c(C(=O)OCC(=O)Nc2ccc(S(=O)(=O)N3CCOCC3)cc2)c1C	?	i	i	-1	?
SMILES	HT1080-NT tox	KB-V1 cytotox	KB-3-1 cytotox	IL1B secr inh	HT1080 IDH1KD tx
Cc1nnc(SCC(=O)c2cc(C)n(-c3c(C)n(C)n(-c4ccccc4)c3=O)c2C)s1	0%	i	i	6	16%
O=C(COC(=O)c1cccc2c1C(=O)c1ccccc1C2=O)NC1CCCCC1	?	21µM*	i	-132*	?
CC1(c2ccc3c(c2)OCCO3)NC(=O)N(CC(=O)Nc2ccccc2)C1=O (configuration not stated)	1%	i	i	3	-2%
NC(=O)COC(=O)c1cc(=O)[nH]c2ccccc12	-5%	i	i	-4	-2%
O=S(=O)(c1ccc(F)cc1)N1CCN(CC(O)COCc2cccs2)CC1 (configuration not stated)	0%	i	i	0	2%
COCCN1CC(=O)N(c2cccc(C)c2C)C(c2ccc(Cl)cc2)C1=O (configuration not stated)	12%	i	i	8	19%
Cc1cccc(OC(=O)NCCOC(=O)N(O)c2ccc(Cl)cc2)c1	2%	?	i	-79*	0%
CN1CCN(C(=O)CCN2C(=O)c3ccccc3S2(=O)=O)CC1	2%	i	i	3	1%
CCCCNC(=O)C[C@@H]1C[C@@]2(C(=O)OC)CCCCC=C2N(Cc2ccc(Cl)cc2Cl)C1=O	?	i	i	-5	-19%
CN(C)C(=O)CSc1nc(-c2ccccc2)nc2c1CCCC2	-28%	?	?	-70*	?
CCOC(=O)c1[nH]c(C)c(C(=O)Nc2ccc(C)c(F)c2)c1C	10µM*	2.9µM*	?	40	3.5µM*
Cc1ccc(NC(=O)CN2C(=O)NC3(CCCCCCC3)C2=O)cc1C	-6%	23µM*	i	4	-8%
CS(=O)(=O)c1ncc(Cl)c(C(=O)Nc2ccc(N3CCOCC3)cc2)n1	3.5µM*	i	i	-102*	1.6µM*
CCOc1ccc(NCC(=O)Nc2ccc(Cl)cc2C)cc1	-5%	?	i	-26	?
COc1ccccc1NC(=O)Cn1c(=O)n(CC2CCC(C(=O)NCCc3ccccc3)CC2)c(=O)c2ccccc21 (configuration not stated)	.	i	i	.	.
C/C(=N\NC(=S)NCc1ccccc1)c1ccc(C)o1	2%	i	i	-4	-5%
O=C(CN1CCSc2ccccc21)N1CCCCC1	.	i	i	.	.
Cc1ccc(Nc2nc(-c3ccc(F)cc3)cs2)nc1	-3%	i	i	19	-5%
Cc1nn(-c2ccccc2)c(N)c1N=Nc1cccnc1	10%	i	i	0	9%
Cc1[nH]nc(-c2ccc(O)c(C)c2O)c1-c1cnn(-c2ccccc2)c1	3%	16µM*	i	?	4%
